{"source": "PubChem BioAssay (EPA / NIEHS)", "note": "Values joined by “and” are separate entries in the source; they are usually repeats but may differ in a detail not shown here. Equal entries are not always repeated. Inconclusive results are not listed. Where a structure was tested more than once in an assay, its records may differ in their call. Active and inactive are the calls of the source. How the source made its calls: active means hit-call score of the fitted dose curve at least 0.9, where 1 is the maximum; inconclusive means response in the unintended direction; inactive means score below 0.9.", "data": [{"target": "Cellular tumor antigen p53 (Homo sapiens) (UniProt P04637)", "sequence (P04637 whole entry, looked up)": "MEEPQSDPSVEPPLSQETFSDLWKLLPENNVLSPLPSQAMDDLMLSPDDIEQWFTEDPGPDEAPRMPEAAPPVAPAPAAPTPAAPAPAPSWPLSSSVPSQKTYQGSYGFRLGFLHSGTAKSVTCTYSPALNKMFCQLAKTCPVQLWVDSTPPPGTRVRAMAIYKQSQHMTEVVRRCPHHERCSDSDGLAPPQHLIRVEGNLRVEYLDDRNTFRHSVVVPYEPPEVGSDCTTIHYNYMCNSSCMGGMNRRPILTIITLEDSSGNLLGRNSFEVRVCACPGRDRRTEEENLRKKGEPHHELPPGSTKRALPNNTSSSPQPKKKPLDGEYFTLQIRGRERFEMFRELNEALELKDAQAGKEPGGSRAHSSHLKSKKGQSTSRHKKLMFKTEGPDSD", "test": "TOX21_p53_BLA_p2_ratio: Tox21 HCT-116 p53 Agonism Beta-lactamase Assay, Ratio, Phase 2 (AID 2283592)", "method_in_brief": "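An inducible beta-lactamase reporter in HCT116 cells signals p53 pathway activation. After 16 h chemical exposure at 37C, cells load CCF4-AM substrate for 2 h at room temperature; activity is the cleaved/uncleaved emission ratio relative to DMSO.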", "values": [{"smiles": "CCCCCCC(=O)O", "outcome": "inactive"}, {"smiles": "COCC(C)O", "note": "(configuration not stated)", "outcome": "inactive"}, {"smiles": "CC(C)CCCCCCOC(=O)CCCCC(=O)OCCCCCCC(C)C", "outcome": "inactive"}, {"smiles": "CCCCCCCCOC(=O)CCCCCCCCC(=O)OCCCCCCCC", "outcome": "inactive"}, {"smiles": "CCc1nn(C2CCCCC2)c2cc(C3(C#N)CCC(C(=O)O)CC3)ccc12", "note": "(configuration not stated)", "AC50": "46.3 µM (active)"}, {"smiles": "C[C@@H]1C[C@H]2[C@@H]3CCC4=CC(=O)C=C[C@]4(C)[C@@]3(F)[C@@H](O)C[C@]2(C)[C@@]1(O)C(=O)COP(=O)(O)O", "outcome": "inactive"}, {"smiles": "CC1=C(/C=C/C(C)=C/C=C/C(C)=C/C(=O)O)C(C)(C)CCC1", "outcome": "inactive"}, {"smiles": "NC(=O)N1C(=O)C(C(=O)c2cc(Cl)cs2)c2cc(F)c(Cl)cc21", "note": "(configuration not stated)", "outcome": "inactive"}, {"smiles": "OCCC(F)(F)C(F)(F)C(F)(F)C(F)(F)C(F)(F)C(F)(F)C(F)(F)C(F)(F)F", "outcome": "inactive"}, {"smiles": "Cc1ccc(S(=O)(=O)O)c(C)c1", "outcome": "inactive"}, {"smiles": "CN1CCN(c2ccccc2/C=C2\\SCCN(c3ccc(Cl)c(Cl)c3)C2=O)CC1", "outcome": "inactive"}, {"smiles": "OC1CCCCC1", "outcome": "inactive"}, {"smiles": "CCCCOCCO", "outcome": "inactive"}, {"smiles": "NC(=O)N(O)[C@@H]1C=C[C@H](Oc2cccc(Oc3ccc(F)cc3)c2)C1", "AC50": "66.5 µM (active)"}, {"smiles": "CC(=O)NC1(c2cccc(F)c2)CCN(CC[C@@]2(c3ccc(Cl)c(Cl)c3)CN(c3ccccc3)C(=O)CO2)CC1", "AC50": "71.4 µM (active)"}, {"smiles": "CC(O)C(=O)O", "note": "(configuration not stated)", "outcome": "inactive"}, {"smiles": "Cc1cc(C)c(O)c(C)c1", "outcome": "inactive"}, {"smiles": "CCN(CC)CCNc1ccc(CNC=O)c2sc3ccc(OC)cc3c(=O)c12", "AC50": "10.2 µM (active)"}, {"smiles": "COc1ccc([N+](=O)[O-])cc1N", "outcome": "inactive"}, {"smiles": "Cc1cc(CCN2CCN(c3nsc4ccccc34)CC2)cc2c1NC(=O)CC2(C)C", "AC50": "71.6 µM (active)"}, {"smiles": "CCCCCCCCCCCCCCCS(=O)(=O)Oc1ccccc1", "outcome": "inactive"}, {"smiles": "CCCCC(CC)COC(=O)CCCCC(=O)OCc1ccccc1", "note": "(configuration not stated)", "outcome": "inactive"}, {"smiles": "c1ccc2c(c1)Cc1ccccc1-2", "outcome": "inactive"}, {"smiles": "CC[C@H](C)[C@@H](C(=O)O)n1sc2ccccc2c1=O", "outcome": "inactive"}, {"smiles": "CCCCCCCCCCCCCC[N+](C)(C)C", "AC50": "43.8 µM (active) and 11.3 µM (active)", "outcome": "inactive"}, {"smiles": "O=C(OCCOCCOC(=O)c1ccccc1)c1ccccc1", "outcome": "inactive"}, {"smiles": "CC(O)CO", "note": "(configuration not stated)", "outcome": "inactive"}, {"smiles": "CCC(C)(C)C1CCC(O)CC1", "note": "(configuration not stated)", "outcome": "inactive"}]}, {"system": "not listed separately", "test": "TOX21_p53_BLA_p3_viability: Viability Assessment in the Tox21 HCT-116 p53 Agonism Beta-lactamase Assay, Phase 3 (AID 2283593);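 further: cells exposed to compound for 16 h before reading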", "method_in_brief": "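Cellular ATP was quantified by CellTiter-Glo luminescence, read after 30 min at room temperature. Beforehand, HCT116 cells (4000/well) received compound 5 h post-seeding, 217-fold diluted from DMSO, then incubated 16 h at 37C.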", "values": [{"smiles": "CCCCCCC(=O)O", "outcome": "inactive"}, {"smiles": "O=C1OC2(c3ccccc31)c1cc(Br)c(O)c(Br)c1Oc1c2cc(Br)c(O)c1Br", "outcome": "inactive"}, {"smiles": "CCc1nn(C2CCCCC2)c2cc(C3(C#N)CCC(C(=O)O)CC3)ccc12", "note": "(configuration not stated)", "outcome": "inactive"}, {"smiles": "C[C@@H]1C[C@H]2[C@@H]3CCC4=CC(=O)C=C[C@]4(C)[C@@]3(F)[C@@H](O)C[C@]2(C)[C@@]1(O)C(=O)COP(=O)(O)O", "outcome": "inactive"}, {"smiles": "CC1=C(/C=C/C(C)=C/C=C/C(C)=C/C(=O)O)C(C)(C)CCC1", "AC50": "47.8 µM (active)", "outcome": "inactive"}, {"smiles": "NC(=O)N1C(=O)C(C(=O)c2cc(Cl)cs2)c2cc(F)c(Cl)cc21", "note": "(configuration not stated)", "outcome": "inactive"}, {"smiles": "Cc1ccc(S(=O)(=O)O)c(C)c1", "outcome": "inactive"}, {"smiles": "CN1CCN(c2ccccc2/C=C2\\SCCN(c3ccc(Cl)c(Cl)c3)C2=O)CC1", "AC50": "77.6 µM (active)"}, {"smiles": "NC(=O)N(O)[C@@H]1C=C[C@H](Oc2cccc(Oc3ccc(F)cc3)c2)C1", "outcome": "inactive"}, {"smiles": "CC(=O)NC1(c2cccc(F)c2)CCN(CC[C@@]2(c3ccc(Cl)c(Cl)c3)CN(c3ccccc3)C(=O)CO2)CC1", "AC50": "66.9 µM (active)"}, {"smiles": "Cc1cc(C)c(O)c(C)c1", "outcome": "inactive"}, {"smiles": "CCN(CC)CCNc1ccc(CNC=O)c2sc3ccc(OC)cc3c(=O)c12", "outcome": "inactive"}, {"smiles": "COc1ccc([N+](=O)[O-])cc1N", "outcome": "inactive"}, {"smiles": "Cc1cc(CCN2CCN(c3nsc4ccccc34)CC2)cc2c1NC(=O)CC2(C)C", "AC50": "19.9 µM (active)"}, {"smiles": "CCCCCCCCCCCCCCCS(=O)(=O)Oc1ccccc1", "outcome": "inactive"}, {"smiles": "c1ccc2c(c1)Cc1ccccc1-2", "outcome": "inactive"}, {"smiles": "CCCCCCCCCCCCCC[N+](C)(C)C", "AC50": "37.5 µM (active)", "outcome": "inactive"}, {"smiles": "CC(O)CO", "note": "(configuration not stated)", "outcome": "inactive"}, {"smiles": "CCC(C)(C)C1CCC(O)CC1", "note": "(configuration not stated)", "outcome": "inactive"}]}, {"target": "Cellular tumor antigen p53 (Homo sapiens) (UniProt P04637)", "test": "TOX21_p53_BLA_p3_ratio: Tox21 HCT-116 p53 Agonism Beta-lactamase Assay, Ratio, Phase 3 (AID 2283596)", "method_in_brief": "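HCT116 p53-bla cells (4000/well) given compound in DMSO (217-fold dilution) after 5 h, incubated 16 h at 37C. CCF4-AM substrate 2 h at room temperature; 460/530 nm emission ratio, gain fitted against DMSO.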", "values": [{"smiles": "CCCCCCC(=O)O", "outcome": "inactive"}, {"smiles": "COCC(C)O", "note": "(configuration not stated)", "outcome": "inactive"}, {"smiles": "CCCCCCCCOC(=O)CCCCCCCCC(=O)OCCCCCCCC", "outcome": "inactive"}, {"smiles": "CCc1nn(C2CCCCC2)c2cc(C3(C#N)CCC(C(=O)O)CC3)ccc12", "note": "(configuration not stated)", "AC50": "73.5 µM (active)"}, {"smiles": "CC1=C(/C=C/C(C)=C/C=C/C(C)=C/C(=O)O)C(C)(C)CCC1", "AC50": "85.7 µM (active)", "outcome": "inactive"}, {"smiles": "NC(=O)N1C(=O)C(C(=O)c2cc(Cl)cs2)c2cc(F)c(Cl)cc21", "note": "(configuration not stated)", "AC50": "2.59 µM (active)"}, {"smiles": "OCCC(F)(F)C(F)(F)C(F)(F)C(F)(F)C(F)(F)C(F)(F)C(F)(F)C(F)(F)F", "outcome": "inactive"}, {"smiles": "Cc1ccc(S(=O)(=O)O)c(C)c1", "outcome": "inactive"}, {"smiles": "CN1CCN(c2ccccc2/C=C2\\SCCN(c3ccc(Cl)c(Cl)c3)C2=O)CC1", "outcome": "inactive"}, {"smiles": "OC1CCCCC1", "outcome": "inactive"}, {"smiles": "CCCCOCCO", "outcome": "inactive"}, {"smiles": "NC(=O)N(O)[C@@H]1C=C[C@H](Oc2cccc(Oc3ccc(F)cc3)c2)C1", "outcome": "inactive"}, {"smiles": "CC(=O)NC1(c2cccc(F)c2)CCN(CC[C@@]2(c3ccc(Cl)c(Cl)c3)CN(c3ccccc3)C(=O)CO2)CC1", "AC50": "71.6 µM (active)"}, {"smiles": "CC(O)C(=O)O", "note": "(configuration not stated)", "outcome": "inactive"}, {"smiles": "Cc1cc(C)c(O)c(C)c1", "outcome": "inactive"}, {"smiles": "CCN(CC)CCNc1ccc(CNC=O)c2sc3ccc(OC)cc3c(=O)c12", "AC50": "18.7 µM (active)"}, {"smiles": "COc1ccc([N+](=O)[O-])cc1N", "outcome": "inactive"}, {"smiles": "Cc1cc(CCN2CCN(c3nsc4ccccc34)CC2)cc2c1NC(=O)CC2(C)C", "outcome": "inactive"}, {"smiles": "CCCCC(CC)COC(=O)CCCCC(=O)OCc1ccccc1", "note": "(configuration not stated)", "outcome": "inactive"}, {"smiles": "c1ccc2c(c1)Cc1ccccc1-2", "outcome": "inactive"}, {"smiles": "CC[C@H](C)[C@@H](C(=O)O)n1sc2ccccc2c1=O", "outcome": "inactive"}, {"smiles": "CCCCCCCCCCCCCC[N+](C)(C)C", "AC50": "39.8 µM (active) and 14.6 µM (active)", "outcome": "inactive"}, {"smiles": "O=C(OCCOCCOC(=O)c1ccccc1)c1ccccc1", "outcome": "inactive"}, {"smiles": "CC(O)CO", "note": "(configuration not stated)", "outcome": "inactive"}, {"smiles": "CCC(C)(C)C1CCC(O)CC1", "note": "(configuration not stated)", "outcome": "inactive"}]}]}
